Screening results as filed in PubChem BioAssay.
Only a selection was taken, and hits are over-represented in it overall.
Sa growth 42C – blocks Staphylococcus aureus growth; S. aureus RN4220 growth, OD600, 20 h, 42 °C; stronger effect = lower value; relative growth, % (no concentration beside the values); hit rate 0.53% among 170,000; AID 720641;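 active = relative growth at most 50% at the other temperature and 20+ points below 30 °C, or under 10% at both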
Sa helicase inh – S. aureus DNA helicase inhibition | purified S. aureus helicase, fluorescence unwinding assay | inhibition, % (concentration not given with the values) | hit rate 0.05% among 120,000; in the data active = inhibition above about 25%, passing the limit was not always enough;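 also: 0% = mean of negative control wells and 100% = mean of positive control wells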
The depositor's hits bear a star.

For CO[C@H]1C=CO[C@@]2(C)Oc3c(C)c(O)c4c(O)c(c5c(nc6cc(C)ccn65)c4c3C2=O)NC(=O)C(C)=CC=C[C@H](C)[C@H](O)[C@@H](C)[C@@H](O)[C@@H](C)[C@H](OC(C)=O)[C@@H]1C the results were Sa growth 42C 82.
For Cc1ccccc1Cc1c(C)nc2c(-c3ccccc3)c(C)[nH]n2c1=O the results were Sa growth 42C 0.5*.
CC(O)CNC(=O)C1CC(=O)N(c2ccccc2)C1 (configuration not stated) was read as Sa growth 42C 102 and Sa helicase inh 17.
`O=c1cc(-c2ccccc2)cc(-c2ccccc2)n1O` gave Sa growth 42C 79.
Screening C(=N\c1n[nH]c(/N=C/c2ccccc2)n1)/c1ccccc1 returned Sa growth 42C 109 and Sa helicase inh -7.
For O=C(CNc1ccc(Cl)c(C(F)(F)F)c1)Nc1ccc(N2CCOCC2)cc1 the results were Sa growth 42C 115 and Sa helicase inh -7.
N#Cc1cc2c(=O)n3ccccc3nc2n(Cc2ccccc2)c1=O was read as Sa growth 42C 99 and Sa helicase inh -48.
For COc1nncc(-c2cnnc(SC)n2)n1 the results were Sa growth 42C 0.1* and Sa helicase inh 8.
For Cc1cccc(NC(=O)C(Cc2ccccc2)N2Cc3ccccc3C2=O)n1 (configuration not stated) the results were Sa growth 42C 93 and Sa helicase inh -13.
For CC(C)c1nnc(NC(=O)c2nc(S(=O)(=O)Cc3ccccc3)ncc2Cl)s1 the results were Sa growth 42C 7.3*.
CC(C)(C)c1cc(C(c2ccccn2)N2CCCC2)cc(C(C)(C)C)c1O (configuration not stated) was read as Sa growth 42C 104 and Sa helicase inh 13.
For COc1ccc(-c2nnn(CC(=O)N(c3ccccc3)C(C(=O)NC3CCCC3)c3ccco3)n2)cc1 (configuration not stated) the results were Sa growth 42C 48* and Sa helicase inh 17.
Screening Cc1nc(/N=C(\N)Nc2cccc(Cl)c2C)[nH]c(=O)c1C returned Sa growth 42C 93 and Sa helicase inh -33.
COc1ccc(N2C(=N)C(C)(C)NC2=O)cc1 was read as Sa growth 42C 108 and Sa helicase inh 6.
CCCCC(=O)OC1=C(C(=O)c2ccccc2)N(CCC)S(=O)(=O)c2ccccc21 was read as Sa growth 42C 4.0*.
COC(=O)C1CCN(c2cc(C)c3cccc(C(C)C)c3n2)CC1 was read as Sa growth 42C 118 and Sa helicase inh 11.
O=S(=O)(c1cccc(-c2nnc3n2CCCCC3)c1)N1CCCCC1 was read as Sa growth 42C 104 and Sa helicase inh 9.
For O=C1NN(c2ccccc2)C(=O)/C1=C/c1ccc(SC2CCCCC2)o1 the results were Sa growth 42C 92 and Sa helicase inh 22.
For COC(=O)c1c(C)[nH]c(C(=O)CN(C)CC(=O)Nc2c(C)cc(C)cc2C)c1C the results were Sa growth 42C 117 and Sa helicase inh 30*.
CC(=O)NCCCc1nc2ccccc2[nH]1 was read as Sa helicase inh 2.
Screening CC(C)c1ccc(OC(=O)c2cc(-c3ccc4c(c3)OCCO4)on2)cc1 returned Sa growth 42C 83.
`O=C(Nc1nnc(C2=COCCO2)o1)c1ccc(Cl)cc1` gave Sa growth 42C 3.7* and Sa helicase inh 22.
`CSc1nc(C)cc(SCCOc2ccccc2)n1` gave Sa growth 42C 92 and Sa helicase inh -5.
`COc1ccc(C2CC(=O)NC(NC(=O)CN3C(=O)c4ccccc4C3=O)=N2)cc1` (configuration not stated) gave Sa growth 42C 98 and Sa helicase inh -7.
Screening CCNC(=O)Nc1nc2ccccc2s1 returned Sa growth 42C 115 and Sa helicase inh -15.
For Cc1ccc2nc(N3CCCC3)[nH]c2c1 the results were Sa growth 42C 113 and Sa helicase inh 17.
CN1CCN(c2ccc(Nc3ccnc4cc(Cl)ccc34)cc2Cl)CC1 was read as Sa growth 42C 98 and Sa helicase inh 6.
COc1cccc(C(CC(=O)c2ccc(Cl)cc2)C(C#N)C#N)c1 (configuration not stated) was read as Sa growth 42C 51 and Sa helicase inh 2.
CC(C)c1cccc(C(C)C)c1N1C(=O)C=CC1=O was read as Sa growth 42C 6.7*.
COc1ccccc1C(=O)C1C(=O)NC23CCN(C)CC2C1c1cc(Cl)ccc1O3 (configuration not stated) was read as Sa growth 42C 104 and Sa helicase inh 4.
For Cc1nc(SCC(=O)c2cn(CCC#N)c3ccccc23)n(C2CCCCC2)c1C the results were Sa growth 42C 56 and Sa helicase inh 6.
Screening O=C1c2ccccc2C(=O)c2c1nc1n2CCCC1 returned Sa growth 42C 65 and Sa helicase inh 16.
COc1ccc2c(c1)s/c(=N\NC(=S)NC(=O)CN1C(=O)CCC1=O)n2C was read as Sa growth 42C 0.5* and Sa helicase inh 4.
`C=CCN(CC=C)S(=O)(=O)c1ccc(C(=O)Nc2nnc(-c3ccc(OC)cc3)o2)cc1` gave Sa growth 42C 89 and Sa helicase inh 18.
Screening CC(C)C(=O)Nc1cccc2nsnc12 returned Sa growth 42C 1.2* and Sa helicase inh -2.
`O=C1CSC(=S)N1C1CCS(=O)(=O)C1` (configuration not stated) gave Sa growth 42C 89 and Sa helicase inh 4.
Screening N#CC1=C(CBr)NC(CBr)=C(C#N)C12CCCCC2 returned Sa growth 42C 131 and Sa helicase inh 48*.
For CC1CCc2c(N3CCC(O)CC3)c(F)cc3c(=O)c(C(=O)O)cn1c23 (configuration not stated) the results were Sa growth 42C -1.0*.
Screening CCN(CC)c1ncc2c(=S)[nH]c(=S)[nH]c2n1 returned Sa growth 42C 95.
`CN1CCN(c2c(F)cc3c(=O)c(C(=O)O)cn4c3c2SCC4)CC1` gave Sa growth 42C -0.4*.
`COC(=O)N/N=C1\CCCCc2ccccc21` gave Sa growth 42C 105 and Sa helicase inh 8.
`CCOC(=O)N1CCC(n2ccc3nc(SC)ncc3c2=O)CC1` gave Sa growth 42C 104 and Sa helicase inh 23.
For CC1CCCCN1S(=O)(=O)c1ccc(C(=O)Nc2nnc(C3CC3)o2)cc1 (configuration not stated) the results were Sa growth 42C 0.0* and Sa helicase inh 17.
`Cn1nc(-c2ccc(F)cc2)nc2c(=O)n(C)c(=O)nc1-2` gave Sa growth 42C 0.2* and Sa helicase inh -132.
CCCCn1c(SC(CC)C(=O)Nc2ccc3c(c2)OCO3)nc2ccc(N3CCOCC3)cc2c1=O (configuration not stated) was read as Sa growth 42C 81.
`CC[n+]1c(/C=C/N(C)c2ccccc2)sc2ccc(OC)cc21` gave Sa growth 42C -0.6* and Sa helicase inh 0.
Cc1ccc(NC(=O)CCn2c(=O)c3cccn3c3ccccc32)cc1 was read as Sa growth 42C 82 and Sa helicase inh 20.
O=C(Nc1ccccc1)Nc1c[nH]c2ccccc12 was read as Sa growth 42C 89 and Sa helicase inh -3.
For N#CCCn1cc(/C=C/C(=O)O)c2ccccc21 the results were Sa growth 42C 85 and Sa helicase inh -1.
Screening CCCCC(=O)Nc1nnc(-c2ccc(Cl)s2)o1 returned Sa growth 42C 8.8* and Sa helicase inh 5.
For Oc1cccc2ccc(Nc3ccccn3)nc12 the results were Sa growth 42C 77 and Sa helicase inh 11.
`CC1CN(Cn2nc(-c3ccc4c(c3)OCO4)oc2=S)CC(C)O1` (configuration not stated) gave Sa growth 42C 80 and Sa helicase inh -11.
Screening CO[C@H]1C=CO[C@@]2(C)Oc3c(C)c(O)c4c(O)c(c(C=NN5CCN(C6CCCC6)CC5)c(O)c4c3C2=O)NC(=O)C(C)=CC=C[C@H](C)[C@H](O)[C@@H](C)[C@@H](O)[C@@H](C)[C@H](OC(C)=O)[C@@H]1C returned Sa growth 42C 3.9*.
